Hits are enriched below; roughly 8.8% of the tested compounds scored in any of these assays.
HT1080NT lethal – qHTS for induction of synthetic lethality in tumor cells producing 2HG: qHTS for the HT-1080-NT fibrosarcoma cell line | HT-1080-NT fibrosarcoma viability, CellTiter-Glo ATP luminescence, 48 h | Potency, µM (titrated, usually from 46.1 µM), for inactives: at the highest dose activity, negative = less viability, usual class: cytotoxic | hit rate 1.6% among 360,000;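 note: NT is the 2HG producing partner of a matched IDH1 knockdown line; potency is the fitted concentration of half-maximal effect; 0% = DMSO-treated cells and -100% = media-only wells without cells; nearly all actives have a fitted effect of over 55% in size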
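Viability of the 2HG-overproducing fibrosarcoma line after 48 hours of compound exposure at 37 degrees C was determined by luminescence with CellTiter-Glo, and concentration-effect curves were then fitted and categorized.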
KB-3-1 cytotox – qHTS assay for MDR1-selective chemotherapeutics: Primary screen using the parental adenocarcinoma cell KB-3-1; KB-3-1 viability, CellTiter-Glo ATP luminescence, 72 h; Potency, µM (series often up to 46.1 µM), hits mostly cytotoxic; hit rate 1.4% among 400,000; AID 1347075, 2019; note: potency is the fitted concentration of half-maximal effect; nearly all actives have a fitted effect of over 60% in size
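Here the drug-naive KB-3-1 line serves as comparator for MDR sub-line selectivity; cells received compound titrations, 72 h at 37 °C, then CellTiter-Glo readout.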
KB-V1 MDR tox – qHTS assay for MDR1-selective chemotherapeutics: Primary screen using the drug-selected MDR subline cells KB-V1. KB-V1 MDR cells viability, CellTiter-Glo, 72 h. Potency, µM (doses to about 46.1 µM), actives largely listed as cytotoxic. hit rate 3.4% among 400,000; note: potency is the fitted concentration of half-maximal effect; nearly all actives have a fitted effect of over 60% in size
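Luminescent ATP read-out (CellTiter-Glo, 10 min) measures survival of drug-selected KB-V1 MDR cells after 72 h, 37 degrees C compound exposure. Medium: phenol-red-free DMEM, 10% FBS. Values from fitted concentration-response curves.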
HT1080 IDH1KD tx – qHTS for induction of synthetic lethality in tumor cells producing 2HG: qHTS for the HT-1080-IDH1KD cell line | HT-1080 IDH1 knockdown viability, ATP luminescence, 48 h | Potency, µM (top dose mostly 46.1 µM), without a hit: at the top dose activity, negative = toxicity, usual class: cytotoxic | hit rate 2% among 360,000 | AID 686971, 2013;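 note: potency is the fitted concentration of half-maximal effect; 0% = DMSO wells and -100% = cell-free medium wells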
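IDH1KD HT-1080 cells, 750/well, RPMI + 5% FBS; compound pinned after 2 h settling; 48 h, 37 °C; CellTiter-Glo luminescence; % activity normalised to DMSO and no-cell wells; curves fitted, classed by r2 and efficacy.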
IL-1B inflam inh – qHTS for Inhibitors of Inflammasome Signaling: IL-1-beta AlphaLISA Primary Screen; hit rate 4.7% among 360,000; activity change, % at 57.5 µM; THP-1 LPS/ATP IL-1B secretion, AlphaLISA, 16 h; stronger effect = lower value; in the data active = activity change below about -50%; inconclusive = mostly about -30% to -49%
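Secreted IL-1B measured by AlphaLISA bead assay after 16 h compound exposure of THP-1 cells; compounds (final up to 57.5 uM) added 1 h before LPS (250 ng/mL) and ATP (1.25 mM) stimulation; lower signal means less secretion.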
Numbers without * were called inactive; i = inactive; ? = inconclusive; . = not tested or not shown; [ ] = dose if it differs, or a comment. Unless noted, calls come from the whole dose curve; as a rule, active = well fitted curve in the direction sought with a large enough effect; inconclusive = small, poorly fitted or top-dose-only effect, or another doubt; inactive = no such curve, though single readings can be large; an effect the other way counts as inactive or inconclusive. Unless noted, % is set by controls: 0 for no effect and ±100 for the full control effect.

SMILES | HT1080NT lethal | KB-3-1 cytotox | KB-V1 MDR tox | HT1080 IDH1KD tx | IL-1B inflam inh
CC(C)CN(C(=O)COc1ccc([N+](=O)[O-])cc1)c1c(N)n(CC(C)C)c(=O)[nH]c1=O | -0.7%[9.24 µM] | i | i | 4.0% | -5.1
Cc1c(C(=O)N(Cc2ccccc2)C2CCS(=O)(=O)C2)oc2ccccc12 (stereo not drawn) | -0.2% | i | i | -9.7% | -26.6
CCC(=O)N(CCC(Cc1ccccc1)c1ccco1)Cc1ccco1 (stereo not drawn) | -7.2% | i | ? | -10.5% | -29.5
CCC(C)(C)c1ccc(Oc2cccc(C(=O)O)c2)cc1 | 4.8% | i | i | 9.2% | 22.0
COc1ccc(C(NC(C)=O)c2ccc3cccnc3c2O)c(OC)c1 (stereo not drawn) | ? | 7.31µM* | ? | 6.51µM* | 111.1
CC(C)CCn1nnnc1C(c1ccc(N(C)C)cc1)N1CCN(C(=O)c2ccco2)CC1 (stereo not drawn) | 1.4% | i | i | -0.1% | -64.6*
CCc1nc2c(OCc3cc(Cl)cc(Cl)c3)cccn2c1N(C)C(=O)c1ccccc1F | 18.4µM* | i | ? | ? | -58.1*
COc1ccc(-c2nc(-c3ccccn3)no2)cc1 | 8.2µM* | ? | i | 9.2µM* | -1.5
COc1ccc(CNC(=S)Nc2ccc3nc(N4CCN(C)CC4)cc(C)c3c2)cc1 | 16.4µM* | i | i | ? | -101.2*
O=c1c2c(-c3ccc(Cl)cc3)csc2nc2n1CCC2 | -5.3% | i | 18.4µM* | -11.4% | 0.0
CCC(C)NC(=O)c1ccccc1NC(=O)c1ccc(CSc2ccc(C)cc2)cc1 (stereo not drawn) | -4.5% | i | i | -13.0% | 8.2
Cc1ccc(-n2cnc3c(sc4nc(N5CCOCC5)c5c(c43)CCCC5)c2=O)cc1 | 1.9% | i | i | 4.5% | 12.3
CN(CC(=O)Nc1ccccc1Cl)C(=O)C1CCN(C(=O)c2ccc(F)cc2)CC1 | 10.6% | i | i | 13.2% | 13.5
Fc1cccc(NCCc2c[nH]c3ccccc23)n1 | 0.0% | i | i | -2.9% | -10.7
CCOc1ccc(/C=C/[N+](=O)[O-])c2ccccc12 | ? | ? | 18.4µM* | 12.6µM* | -101.2*
Cc1ccnc(NC(=S)Nc2cccc([S+](=O)([O-])Nc3ccccc3F)c2)c1 | . | i | i | . | .
Cc1nc(N2CCCCC2)sc1C(=O)c1cccc([N+](=O)[O-])c1 | -12.3% | i | ? | -0.1% | -103.4*
CCCCN(C)CCN1C(=O)C2C(C(=O)Nc3ccc(Cl)cc3)C3C=CC2(O3)C1C(=O)NC1CCCCC1 (stereo not drawn) | -18.7% | i | i | ? | -60.1*
CCOc1ccc(NC(=O)CC(=O)Nc2ccc(OCC)cc2)cc1 | 1.8% | i | i | 21.5% | 0.6
O=C(CSC1=NCCN1)NC12CC3CC(CC(C3)C1)C2 | -13.4% | i | i | -20.7% | -100.3*
COc1ccc(S(=O)(=O)N2CCc3ccccc32)cc1OC | 1.7% | ? | i | -2.9% | ?
COc1ccccc1C1C2=C(CC(C)(C)CC2=O)N(CC(=O)O)C2=C1C(=O)CC(C)(C)C2 | 4.2% | i | i | 2.2% | 0.0
Cc1ccc2c(c1)cc(C(=O)Nc1ccc(F)cc1F)n2C | . | ? | i | . | .
CCOC(=O)N1CCN(C(=O)C(c2ccccc2)c2ccccc2)CC1 | 0.5% | i | 4.11µM* | -0.1% | -6.0
COc1ccc(NC(=S)NCCc2ccccc2OC)c(OC)c1 | 4.7% | ? | 20.6µM* | -1.5% | 0.0
Cc1n[nH]c(=S)n1/N=C/c1cccc(OCc2ccccc2)c1 | -2.3% | i | i | -5.5% | 33.4
O=C1NCC(c2ccccc2)C1C(=O)N/N=C\c1ccc(-c2cccc(Cl)c2Cl)o1 (stereo not drawn) | ? | i | i | ? | -17.4
COc1cccc(C(=O)Nc2sc3c(c2C#N)CCN(C(C)=O)C3)c1 | 2.59µM* | 5.17µM* | ? | 2.91µM* | 70.9

Compound activity: PubChem, National Center for Advancing Translational Sciences (NCATS)
